The results in this text go back to PubChem BioAssay (EPA / NIEHS).

Records with an inconclusive call do not appear. Active and inactive are the calls of the source. Rule for the calls, unless noted: active = hit-call score of the fitted dose curve at least 0.9, where 1 is the maximum; inactive = score below 0.9.

Assay [1] in a line: ATG_NFI_CIS: Attagene CIS-FACTORIAL HepG2 Assay for human Nuclear Factor I (NFI) (AID 2282989). As to conditions: HepG2 cis-regulatory reporter, NFI response element transcription; actives raise or lower the signal. In short, it runs like this: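 HepG2, transient MRTU, 24 h exposure; RNA→cDNA→PCR→FAM label→HpaI→CE fluorescence. Bidirectional fit, DMSO = baseline.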
For assay [2], the target named is Myc proto-oncogene protein (Homo sapiens) (UniProt P01106). Briefly: ATG_Myc_CIS: Attagene CIS-FACTORIAL HepG2 Assay for human Myelocytomatosis (Myc) Proto-Oncogene Transcription Factor (AID 2282990). As to conditions: HepG2, Attagene cis-reporter transcription factor activity; actives raise or lower the signal. Summed up: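 Cells of the HepG2 human liver line bear multiple cis-driven reporter transcription units. Reporter mRNA after 24 h exposure is reverse-transcribed, amplified, labelled and resolved by capillary electrophoresis, with gain- or loss-of-signal fitting relative to DMSO.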
Myc proto-oncogene protein (Homo sapiens), sequence (P01106 whole entry, looked up): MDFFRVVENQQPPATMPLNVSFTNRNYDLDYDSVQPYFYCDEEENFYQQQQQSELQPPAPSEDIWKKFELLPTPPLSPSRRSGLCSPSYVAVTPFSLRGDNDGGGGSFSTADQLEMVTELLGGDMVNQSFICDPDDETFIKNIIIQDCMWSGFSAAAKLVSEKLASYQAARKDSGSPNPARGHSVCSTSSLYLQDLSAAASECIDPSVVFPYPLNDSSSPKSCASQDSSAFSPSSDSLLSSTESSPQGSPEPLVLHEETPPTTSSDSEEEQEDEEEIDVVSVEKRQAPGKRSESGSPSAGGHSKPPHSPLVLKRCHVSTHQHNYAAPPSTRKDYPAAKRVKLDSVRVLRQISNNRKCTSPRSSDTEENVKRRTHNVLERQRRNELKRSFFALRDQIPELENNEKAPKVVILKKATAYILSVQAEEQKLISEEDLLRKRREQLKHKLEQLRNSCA

Assay [3] can be described thus: ATG_NF_kB_CIS: Attagene CIS-FACTORIAL HepG2 Assay for human Nuclear Factor Kappa B (NF-kB) (AID 2282991). As to conditions: HepG2 Attagene cis-factorial NF-kB reporter mRNA; actives raise or lower the signal. Summed up:
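HepG2, transient multi-reporter transfection, cis promoter elements (endogenous TFs). 24 h exposure. Total RNA → RT → PCR → 6-FAM label → HpaI → CE. Gain/loss vs DMSO.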

A short description of assay [4]: ATG_NRF2_ARE_CIS: Attagene CIS-FACTORIAL HepG2 Assay for human Nuclear Factor Erythroid 2 Related Factor 2 (NFR2) response to Antioxidant Response Elements (ARE) (AID 2282992).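 For AC50: reporter mRNA level measured by RT-PCR and capillary electrophoresis fluorescence.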 As to conditions: HepG2 Attagene ARE/NRF2 reporter, transcription factor activity; actives raise or lower the signal. Summed up:
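Multiplexed reporter mRNA profiling in HepG2 after a 24 h chemical exposure. Curves fitted in both directions relative to DMSO negative control.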

Assay [5] can be described thus: ATG_Oct_MLP_CIS: Attagene CIS-FACTORIAL HepG2 Assay for human Octamer-Binding Transcription Factor (Oct) (AID 2282993). As to conditions: HepG2 Attagene cis-factorial Oct reporter, mRNA; actives raise or lower the signal. In short, it runs like this: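 Multiplexed cis-reporter assay in human liver HepG2 cells, 24 h incubation. Reporter RNA amplified and labelled, then resolved by capillary electrophoresis; DMSO serves as negative control and baseline.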

Assay [6] concerns the target Cellular tumor antigen p53 (Homo sapiens) (UniProt P04637). Briefly: ATG_p53_CIS: Attagene CIS-FACTORIAL HepG2 Assay for human p53 Transcription Factor (AID 2282994). As to conditions: HepG2 p53 cis-element reporter, Attagene mRNA; actives raise or lower the signal. In short, it runs like this: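 Multiplexed reporter mRNA assay in human HepG2 liver cells; cis-regulated units report endogenous factor activity. Values come from bidirectional curve fitting against DMSO negative control after 24 h treatment.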

Assay [7] deals with Peroxisome proliferator-activated receptor gamma (Homo sapiens) (UniProt P37231). Nature of the assay: ATG_PPARg_TRANS: Attagene TRANS-FACTORIAL HepG2 Assay for human Peroxisome Proliferator-activated Receptor-gamma (PPARg) (AID 2283007; active = hit-call score of the fitted dose curve at least 0.9, where 1 is the maximum). Summed up:
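Multiplexed reporter transcription units in HepG2, 24 h dosing, reporter transcripts quantified by fluorescent RT-PCR and capillary electrophoresis. Increase over DMSO scored.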

The target in assay [8] is Nuclear receptor subfamily 1 group I member 2 (Homo sapiens) (UniProt O75469). Nature of the assay: ATG_PXR_TRANS: Attagene TRANS-FACTORIAL HepG2 Assay for human Pregnane X Receptor (PXR) (AID 2283008; active = hit-call score of the fitted dose curve at least 0.9, where 1 is the maximum). Summed up: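 Measures mRNA induction of a GAL4-UAS-driven reporter in human HepG2 cells transiently expressing PXR fused to Gal4, following 24 h treatment. DMSO served as negative control and baseline.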
Nuclear receptor subfamily 1 group I member 2 (Homo sapiens), sequence (O75469 whole entry, looked up, the tested form may be a part): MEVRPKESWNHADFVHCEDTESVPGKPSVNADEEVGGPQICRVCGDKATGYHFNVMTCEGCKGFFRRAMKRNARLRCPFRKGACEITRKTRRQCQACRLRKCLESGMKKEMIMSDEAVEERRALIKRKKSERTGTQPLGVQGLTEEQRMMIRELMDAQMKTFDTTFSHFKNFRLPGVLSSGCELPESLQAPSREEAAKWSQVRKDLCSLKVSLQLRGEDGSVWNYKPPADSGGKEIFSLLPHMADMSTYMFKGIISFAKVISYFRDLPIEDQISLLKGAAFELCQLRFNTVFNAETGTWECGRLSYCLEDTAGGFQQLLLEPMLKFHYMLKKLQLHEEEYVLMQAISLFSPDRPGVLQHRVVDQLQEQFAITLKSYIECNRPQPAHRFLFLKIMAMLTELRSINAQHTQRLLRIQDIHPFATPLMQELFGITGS

For assay [9], the target named is human Peroxisome Proliferator-activated Receptor delta (PPARd), PPARD (gene 5467) (UniProt Q03181). Briefly: ATG_PPARd_TRANS: Attagene TRANS-FACTORIAL HepG2 Assay for human Peroxisome Proliferator-activated Receptor delta (PPARd) (AID 2283002; active = hit-call score of the fitted dose curve at least 0.9, where 1 is the maximum). Summed up: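 Cell-based TRANS reporter: HepG2, transient MRTU transfection, 24 h exposure. Readout = reporter mRNA (RT-PCR/CE, 6-FAM). Gain-of-signal fit vs DMSO control.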
human Peroxisome Proliferator-activated Receptor delta (PPARd), PPARD (gene 5467), sequence (Q03181 whole entry, looked up): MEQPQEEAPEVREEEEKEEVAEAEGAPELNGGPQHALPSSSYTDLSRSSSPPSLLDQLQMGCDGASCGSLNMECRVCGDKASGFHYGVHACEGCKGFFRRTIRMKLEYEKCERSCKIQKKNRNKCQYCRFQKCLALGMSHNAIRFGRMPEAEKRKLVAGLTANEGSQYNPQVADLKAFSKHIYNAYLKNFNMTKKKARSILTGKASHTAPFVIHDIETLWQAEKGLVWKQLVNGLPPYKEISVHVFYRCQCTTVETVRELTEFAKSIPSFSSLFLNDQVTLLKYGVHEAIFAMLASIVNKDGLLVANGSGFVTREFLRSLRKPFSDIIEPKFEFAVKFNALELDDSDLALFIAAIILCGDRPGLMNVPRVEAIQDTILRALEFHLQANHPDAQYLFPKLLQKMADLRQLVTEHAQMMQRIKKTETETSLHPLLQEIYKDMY

For assay [10], the target named is human Peroxisome Proliferator-activated Receptor alpha (PPARa), PPARA (gene 5465) (UniProt Q07869). Nature of the assay: ATG_PPARa_TRANS: Attagene TRANS-FACTORIAL HepG2 Assay for human Peroxisome Proliferator-activated Receptor alpha (PPARa) (AID 2283001; active = hit-call score of the fitted dose curve at least 0.9, where 1 is the maximum). In short, it runs like this: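 Read-out is fluorescence of reporter cDNA fragments resolved by capillary electrophoresis after RT-PCR. Human HepG2 liver cells carried transfected PPARa-Gal4 chimera and GAL4-UAS reporter units, treated 24 h; activity scored as increase over DMSO.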
human Peroxisome Proliferator-activated Receptor alpha (PPARa), PPARA (gene 5465), sequence (Q07869 whole entry, looked up, the tested form may be a part): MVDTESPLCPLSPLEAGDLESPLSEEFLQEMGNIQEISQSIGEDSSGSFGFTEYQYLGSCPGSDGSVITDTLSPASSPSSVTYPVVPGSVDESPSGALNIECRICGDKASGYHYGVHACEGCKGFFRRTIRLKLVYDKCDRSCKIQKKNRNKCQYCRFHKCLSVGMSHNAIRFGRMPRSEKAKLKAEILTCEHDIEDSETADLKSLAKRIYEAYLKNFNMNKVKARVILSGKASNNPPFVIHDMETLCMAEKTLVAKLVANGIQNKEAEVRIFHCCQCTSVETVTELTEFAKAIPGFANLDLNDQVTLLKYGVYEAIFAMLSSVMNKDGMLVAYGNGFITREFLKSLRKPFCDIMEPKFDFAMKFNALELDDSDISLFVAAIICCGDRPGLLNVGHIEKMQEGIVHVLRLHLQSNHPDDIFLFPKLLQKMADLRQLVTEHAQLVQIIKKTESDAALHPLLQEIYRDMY

The target of assay [11] is Retinoic acid receptor alpha (Homo sapiens) (UniProt P10276). Nature of the assay: ATG_RARa_TRANS: Attagene TRANS-FACTORIAL HepG2 Assay for human Retinoic Acid Receptor alpha (RARa) (AID 2283005; active = hit-call score of the fitted dose curve at least 0.9, where 1 is the maximum). In short, it runs like this:
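Reporter transcripts, measured by RT-PCR with fluorescent labeling and capillary electrophoresis after 24 h dosing, reflect activity of an exogenous human RARa–GAL4 fusion in transiently transfected HepG2. Fitted for increase relative to DMSO.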

The target of assay [12] is human RAR-related Orphan Receptor beta (RORb), RORB (gene 6096) (UniProt Q92753). Briefly: ATG_RORb_TRANS: Attagene TRANS-FACTORIAL HepG2 Assay for human RAR-related Orphan Receptor beta (RORb) (AID 2283010; active = hit-call score of the fitted dose curve at least 0.9, where 1 is the maximum). Summed up:
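Readout is reporter-gene mRNA induction, detected as fluorescence after RT-PCR and capillary electrophoresis, fitted for gain of signal against DMSO controls. Transiently transfected HepG2 liver cells carrying GAL4-UAS reporter constructs were treated for 24 hours.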

Assay [13] has as its target human Retinoic Acid Receptor gamma (RARg), RARG (gene 5916) (UniProt P13631). Nature of the assay: ATG_RARg_TRANS: Attagene TRANS-FACTORIAL HepG2 Assay for human Retinoic Acid Receptor gamma (RARg) (AID 2283009; active = hit-call score of the fitted dose curve at least 0.9, where 1 is the maximum). Summed up: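 Transient transfection of HepG2 with multi-reporter constructs, then 24 h chemical treatment. Total RNA isolated, reverse-transcribed, PCR-amplified, fluorescently labelled and resolved by capillary electrophoresis; activity scored as mRNA induction versus DMSO.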

Cellular tumor antigen p53 (Homo sapiens), sequence (P04637 whole entry, looked up): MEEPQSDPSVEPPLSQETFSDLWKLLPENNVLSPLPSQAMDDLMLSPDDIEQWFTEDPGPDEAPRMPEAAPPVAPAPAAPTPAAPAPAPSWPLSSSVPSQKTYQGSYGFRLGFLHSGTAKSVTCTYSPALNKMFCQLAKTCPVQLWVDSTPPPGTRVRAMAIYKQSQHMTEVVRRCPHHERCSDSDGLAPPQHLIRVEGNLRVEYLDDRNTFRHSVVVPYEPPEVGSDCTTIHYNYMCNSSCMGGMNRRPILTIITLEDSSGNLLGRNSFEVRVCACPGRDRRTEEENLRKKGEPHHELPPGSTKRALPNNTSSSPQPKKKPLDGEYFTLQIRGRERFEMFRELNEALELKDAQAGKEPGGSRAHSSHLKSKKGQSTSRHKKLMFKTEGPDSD
Peroxisome proliferator-activated receptor gamma (Homo sapiens), sequence (P37231 whole entry, looked up): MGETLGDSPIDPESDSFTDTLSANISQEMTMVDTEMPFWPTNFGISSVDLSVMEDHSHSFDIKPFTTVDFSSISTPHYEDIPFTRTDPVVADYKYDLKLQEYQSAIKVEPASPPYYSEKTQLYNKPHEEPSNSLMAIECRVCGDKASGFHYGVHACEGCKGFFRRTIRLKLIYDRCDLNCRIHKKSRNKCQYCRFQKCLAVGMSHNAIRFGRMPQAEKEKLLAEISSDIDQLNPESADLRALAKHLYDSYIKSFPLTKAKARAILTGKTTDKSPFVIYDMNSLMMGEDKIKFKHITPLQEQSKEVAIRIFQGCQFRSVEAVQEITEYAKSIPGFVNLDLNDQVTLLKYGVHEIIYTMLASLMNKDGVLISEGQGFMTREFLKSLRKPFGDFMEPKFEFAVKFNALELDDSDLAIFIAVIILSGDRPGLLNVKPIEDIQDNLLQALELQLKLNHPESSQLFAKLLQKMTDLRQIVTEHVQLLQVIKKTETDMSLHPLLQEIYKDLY
human RAR-related Orphan Receptor beta (RORb), RORB (gene 6096), sequence (Q92753 whole entry, looked up, the tested form may be a part): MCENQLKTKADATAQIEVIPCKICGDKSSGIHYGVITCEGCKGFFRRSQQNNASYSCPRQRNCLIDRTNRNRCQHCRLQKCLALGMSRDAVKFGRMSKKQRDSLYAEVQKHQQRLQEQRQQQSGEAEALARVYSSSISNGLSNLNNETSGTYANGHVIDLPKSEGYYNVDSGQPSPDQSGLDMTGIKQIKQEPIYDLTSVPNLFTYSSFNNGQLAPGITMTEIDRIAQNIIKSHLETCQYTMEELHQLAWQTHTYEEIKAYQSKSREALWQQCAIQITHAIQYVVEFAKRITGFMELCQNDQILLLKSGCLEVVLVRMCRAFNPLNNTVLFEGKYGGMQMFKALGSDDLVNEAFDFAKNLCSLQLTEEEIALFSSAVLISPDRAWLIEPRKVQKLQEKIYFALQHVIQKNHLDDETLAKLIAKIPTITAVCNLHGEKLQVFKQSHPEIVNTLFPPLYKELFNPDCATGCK
human Retinoic Acid Receptor gamma (RARg), RARG (gene 5916), sequence (P13631 whole entry, looked up): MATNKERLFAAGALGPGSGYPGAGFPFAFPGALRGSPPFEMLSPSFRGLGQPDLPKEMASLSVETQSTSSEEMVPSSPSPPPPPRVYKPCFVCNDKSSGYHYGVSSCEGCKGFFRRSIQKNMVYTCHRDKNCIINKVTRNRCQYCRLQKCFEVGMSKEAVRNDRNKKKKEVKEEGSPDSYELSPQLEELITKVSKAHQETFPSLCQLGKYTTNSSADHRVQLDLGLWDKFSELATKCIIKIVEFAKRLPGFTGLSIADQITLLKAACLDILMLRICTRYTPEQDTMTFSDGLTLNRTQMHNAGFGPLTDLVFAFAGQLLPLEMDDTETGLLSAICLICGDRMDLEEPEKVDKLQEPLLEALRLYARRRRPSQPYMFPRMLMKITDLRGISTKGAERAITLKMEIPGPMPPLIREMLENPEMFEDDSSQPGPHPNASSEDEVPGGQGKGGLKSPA
Retinoic acid receptor alpha (Homo sapiens), sequence (P10276 whole entry, looked up, the tested form may be a part): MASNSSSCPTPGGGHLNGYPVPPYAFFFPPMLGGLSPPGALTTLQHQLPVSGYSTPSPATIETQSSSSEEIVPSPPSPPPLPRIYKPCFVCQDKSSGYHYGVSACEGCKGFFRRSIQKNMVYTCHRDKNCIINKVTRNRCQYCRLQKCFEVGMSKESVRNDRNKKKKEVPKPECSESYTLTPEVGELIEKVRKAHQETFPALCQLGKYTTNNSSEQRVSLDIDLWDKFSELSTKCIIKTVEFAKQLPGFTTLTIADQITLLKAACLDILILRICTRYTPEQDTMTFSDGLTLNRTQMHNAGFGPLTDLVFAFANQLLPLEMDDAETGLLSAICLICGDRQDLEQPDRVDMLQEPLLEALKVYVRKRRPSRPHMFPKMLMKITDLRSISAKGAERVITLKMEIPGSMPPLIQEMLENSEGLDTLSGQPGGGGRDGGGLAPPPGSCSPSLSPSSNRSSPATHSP

On to `SCCc1cnccn1`, for which the call in assay [1], in assay [2], in assay [4], in [5], in [7] and in assay [8] was inactive. Further, the half-maximal activity concentration (AC50) was 47.7 µM (active) in assay [3] and 46.4 µM (active) in assay [6].
As for `COC(=O)c1cc(Cl)ccc1[N+](=O)[O-]`, the compound was classed as inactive in assay [1], in assay [2], in assay [3], in assay [5], in assay [6] and in assay [8]. The AC50 is 48 µM (active) in assay [4] and 19.7 µM (active) in [7].
Take `O=S(=O)(O)c1ccc2cc(O)c(S(=O)(=O)O)cc2c1`: the compound was classed as inactive in [1], in assay [2], in [5], in assay [9] and in assay [8]. The concentration at half-maximal activity (AC50) was 120 µM (active) in [3], 46.6 µM (active) in [4] and 182 µM (active) in [6].
As for `O=C(O)CCCC[C@@H]1SC[C@@H]2NC(=O)N[C@@H]21`, the call in assay [1], in assay [2], in [3], in assay [4], in [5] and in assay [10] was inactive. Further, the compound was classed as inactive in assay [9], in [11], in assay [7], in assay [8] and in assay [12].
Regarding `CC(C)c1ccc(C=O)cc1`, the compound was classed as inactive in [1], in assay [2], in assay [3], in assay [4], in assay [5] and in assay [6]. For the same compound, the compound was called inactive in assay [9], in [7] and in assay [12].
Consider `CCCCCCCCCCCCCOP(=O)(O)O`, for which the result in assay [1], in assay [2], in assay [3], in assay [4], in assay [5] and in assay [6] was inactive. The call in assay [9] and in assay [13] was inactive. For the same compound, in assay [7], the AC50 was 16.4 µM (active).

One may read the AC50 as the midpoint of the concentration-response curve, whichever way the signal moves.
